HCMV NEC inh: disrupts HCMV UL50-UL53 complex binding; 190,000 compounds, 0.15% hits; HTRF UL50-UL53 interaction, normalized percent inhibition; inhibition, % (concentration not given with the values); AID 1918969; in the data active = inhibition above about 27%, passing the limit was not always enough
S aureus helic: blocks Staphylococcus aureus DNA helicase; 120,000 compounds, 0.05% hits; AID 485395; inhibition, % (concentration not given with the values); purified S. aureus helicase, fluorescence unwinding assay; in the data active = inhibition above about 25%, passing the limit was not always enough;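 note: 0% = mean of negative control wells and 100% = mean of positive control wells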
Sa growth inh: S. aureus growth inhibition | relative growth, % (concentration not given with the values) | S. aureus RN4220 growth, OD600, 20 h, 42 °C; stronger effect = lower value | 170,000 compounds, 0.53% hits | AID 720641;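 active = relative growth at most 50% at the other temperature and 20+ points below 30 °C, or under 10% at both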
* hit, by the source's call; ! = not active in a repeat. Many of the other results were omitted from the sample, so hits are more common in it than they were.

`CC(=O)NCCCc1nc2ccccc2[nH]1` gave HCMV NEC inh -3 and S aureus helic 2.
O=C(Nc1nnc(-c2ccccc2)o1)c1ccccc1 was read as HCMV NEC inh 18, S aureus helic 15 and Sa growth inh 0.0*.
CCc1c(C)sc2c1CCN(Cc1cccc(OC)c1)C2c1ccccc1 (centres undefined) was read as Sa growth inh -1.1*.
Screening Cc1ccc2c(COC(=O)/C=C/c3ccc(Br)o3)cc(=O)oc2c1 returned HCMV NEC inh -51, S aureus helic -8 and Sa growth inh 73.
`CCN1/C(=C/c2ccc3cc(C)ccc3[n+]2C)Sc2cc(OC)ccc21` gave S aureus helic -26 and Sa growth inh -1.5*.
`COc1ccc(C2CC(=O)C3=C(C2)Nc2ccccc2NC3c2cc([N+](=O)[O-])ccc2Cl)cc1` (centres undefined) gave HCMV NEC inh 41*.
CCOC(=O)c1cccc2c1-c1ccccc1C2=O was read as HCMV NEC inh -18 and Sa growth inh 82.
Cc1ccc(S(=O)(=O)Nc2c(C#N)c3nc4ccccc4nc3n2Cc2ccccc2)cc1 was read as HCMV NEC inh 77*, S aureus helic -2 and Sa growth inh 99.
Screening CCCCn1c(NC(=O)c2ccccc2)c(C#N)c2nc3ccccc3nc21 returned HCMV NEC inh 73, S aureus helic -82 and Sa growth inh 26.
CCOC(=O)CSc1nc(N)c(C#N)c(-c2ccc(OCC)cc2)c1C#N was read as HCMV NEC inh 44*.
Screening Cc1cc(C)n(Cc2ccc(C(=O)O)cc2)n1 returned HCMV NEC inh -14, S aureus helic -2 and Sa growth inh 132.
`CCC(C)n1c(NC(=O)c2ccccc2)c(C#N)c2nc3ccccc3nc21` (centres undefined) gave HCMV NEC inh 72*, S aureus helic -283 and Sa growth inh 24.
For CN1/C(=C\C(=O)CN2C(=O)NC3(CCCCC3)C2=O)C(C)(C)c2ccccc21 the results were HCMV NEC inh -22, S aureus helic -2 and Sa growth inh 89.
O=C(CCCCl)NC(c1ccccc1)c1ccccc1 was read as HCMV NEC inh -11, S aureus helic 13 and Sa growth inh 93.
Screening COc1ccc(-c2noc(-c3cc(C4CC4)[nH]n3)n2)c(OC)c1 returned HCMV NEC inh -4.
For CC(=O)NCCCCCCNC(C)=O the results were HCMV NEC inh -24 and Sa growth inh 21*.
For Nc1nc(-c2ccc3c(c2)CCCC3)cs1 the results were HCMV NEC inh -33, S aureus helic -14 and Sa growth inh 108.
For COc1ccc(CCN=C=S)cc1 the results were HCMV NEC inh 14, S aureus helic 23 and Sa growth inh 9.0*.
`CCc1oc2ccccc2c1C(=O)c1cc(Br)c(O)c(Br)c1` gave HCMV NEC inh -4 and Sa growth inh 4.4*!.
For COc1ccccc1/C=C(/C(=O)O)c1ccccc1 the results were HCMV NEC inh -7, S aureus helic 2 and Sa growth inh 87.
For CCn1c2ccc(Cl)cc2c2cc(Cl)ccc21 the results were HCMV NEC inh -2 and Sa growth inh 108.
Screening O=C(Nc1nncs1)c1cc(-c2cccc(Br)c2)nc2ccccc12 returned HCMV NEC inh -17.
`CSc1nc2c(cnn2-c2ccc(C)cc2)c(=O)[nH]1` gave HCMV NEC inh -35, S aureus helic -15 and Sa growth inh 91.
Cc1cc(C(=O)CSc2nnc(NC3CC3)s2)c(C)s1 was read as HCMV NEC inh -10, S aureus helic -2 and Sa growth inh 85.
Screening COC(=O)c1c(O)c2ccccc2oc1=O returned HCMV NEC inh 5 and Sa growth inh 102.
Screening Cc1c(CN(C)C)c2c(n1Cc1ccccc1)C(=O)c1ccc(Br)cc1-2 returned S aureus helic 14 and Sa growth inh 93.
C=CCOc1ccc(CNCc2ccco2)cc1OC was read as HCMV NEC inh 9, S aureus helic 1 and Sa growth inh 94.
For Cn1c(=O)c2c(nc(Sc3nnc(NC(=O)C(C)(C)C)s3)n2C)n(C)c1=O the results were HCMV NEC inh -11.
For N#Cc1cc(C(=O)c2cc(Cl)ccc2O)c[nH]c1=O the results were HCMV NEC inh -8, S aureus helic -191 and Sa growth inh 124.
Screening Cc1noc(C)c1CSc1nc2ccccc2c(=O)n1C(C)C returned HCMV NEC inh -9, S aureus helic -4 and Sa growth inh 65.
`O=c1c(=NNc2ccccc2)c(=O)c2ccccc12` gave HCMV NEC inh -76 and Sa growth inh 99.
Screening CCOc1cc(/C=C2/C(=O)N(c3ccccc3)N=C2C)ccc1OS(=O)(=O)c1ccccc1 returned HCMV NEC inh 60*.
`O=C(/C=C/c1ccccc1)N1CCCCC1` gave HCMV NEC inh -21, S aureus helic 3 and Sa growth inh 105.
For COc1cc(C=C2C(=O)NC(=O)NC2=O)ccc1OC(=O)c1cc(F)c(F)cc1Cl the results were HCMV NEC inh -3.
`CS(=O)c1nc(-c2ccccc2)cc(C(F)(F)F)n1` (centres undefined) gave S aureus helic 7 and Sa growth inh -0.2*.
For COc1cccc(-c2nnc3n2CC(C)S3)c1 (centres undefined) the results were HCMV NEC inh -2, S aureus helic 15 and Sa growth inh 102.
COc1ccc(C(c2c(C)[nH]c3ccccc23)N2CCOCC2)cc1 (centres undefined) was read as S aureus helic 15 and Sa growth inh 1.3*.
`COc1ccc(-c2nnc(NC(=O)C3CC3)o2)cc1` gave HCMV NEC inh -3, S aureus helic 1 and Sa growth inh 78.
For Oc1c(CN2CCOCC2)ccc2ccccc12 the results were HCMV NEC inh -20, S aureus helic 3 and Sa growth inh 107.
Screening COc1cccc(C(=O)N2CCN(C(c3ccccc3)c3ccccc3)CC2)c1OC returned HCMV NEC inh 8, S aureus helic 1 and Sa growth inh 94.
O=C(CN1C(=O)S/C(=C/c2ccc(Br)cc2)C1=O)Nc1ccc(O)cc1 was read as HCMV NEC inh -19.
`Cc1ccc(C)n1Cc1ccc(C(=O)O)cc1` gave HCMV NEC inh 70*, S aureus helic -29 and Sa growth inh 79.
`Cc1n[nH]c(C)c1CCCCCOc1ccccc1` gave HCMV NEC inh -19, S aureus helic 13 and Sa growth inh 0.0*.
